# Source: the supplement of paper PMC6897291
# Tests used:
# U-2932 = test: growth inhibition by drug plus 177Lu-lilotomab satetraxetan (1 - RLU/untreated control) (fraction); higher = stronger inhibition; conditions: 177Lu-lilotomab satetraxetan 1 ug/ml
# In short: (§1)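 Growth inhibition was calculated from RealTime-Glo RLU against untreated no-drug wells. Values equal 1 − RLU/mean of 48 untreated no-drug wells per plate, read daily from day 3 after 1 h at 37°C. RIVA and U-2932 cells, with or without 18 h pretreatment by a radiolabelled anti-CD37 antibody conjugate (~600 MBq/mg; 0.5 µg/ml RIVA, 1 µg/ml U-2932), were washed and plated at 3,000 cells/well on compound-printed plates at 10/100 nM (RIVA) or 10/1,000 nM (U-2932).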
# RIVA [1] = test: as above; conditions: 177Lu-lilotomab satetraxetan 0.5 ug/ml
# In short: as §1
# RIVA [2] = test: growth inhibition by drug alone (1 - RLU/untreated control) (fraction); higher = stronger inhibition; conditions: 177Lu-lilotomab satetraxetan 0 ug/ml
# In short: as §1
compound,measurement,setting,value
Cc1cc2c(C(C)C)c(O)c(O)c(C=O)c2c(O)c1-c1c(C)cc2c(C(C)C)c(O)c(O)c(C=O)c2c1O [Gossypol],growth inhibition by drug plus 177Lu-lilotomab satetraxetan,"U-2932; 10 nM, time (day): 3",-0.115
same,growth inhibition by drug plus 177Lu-lilotomab satetraxetan,"U-2932; 10 nM, time (day): 4",-0.0678
same,growth inhibition by drug plus 177Lu-lilotomab satetraxetan,"U-2932; 10 nM, time (day): 5",-0.0445
same,growth inhibition by drug plus 177Lu-lilotomab satetraxetan,"U-2932; 10 nM, time (day): 6",0.0445
same,growth inhibition by drug plus 177Lu-lilotomab satetraxetan,"U-2932; 1000 nM, time (day): 3",-0.0917
same,growth inhibition by drug plus 177Lu-lilotomab satetraxetan,"U-2932; 1000 nM, time (day): 4",-0.0427
same,growth inhibition by drug plus 177Lu-lilotomab satetraxetan,"U-2932; 1000 nM, time (day): 5",-0.011
same,growth inhibition by drug plus 177Lu-lilotomab satetraxetan,"U-2932; 1000 nM, time (day): 6",0.0745
same,growth inhibition by drug plus 177Lu-lilotomab satetraxetan,"RIVA [1]; 10 nM, time (day): 3",0.354
same,growth inhibition by drug plus 177Lu-lilotomab satetraxetan,"RIVA [1]; 10 nM, time (day): 4",0.475
same,growth inhibition by drug plus 177Lu-lilotomab satetraxetan,"RIVA [1]; 10 nM, time (day): 5",0.501
same,growth inhibition by drug plus 177Lu-lilotomab satetraxetan,"RIVA [1]; 10 nM, time (day): 6",0.51
same,growth inhibition by drug plus 177Lu-lilotomab satetraxetan,"RIVA [1]; 100 nM, time (day): 3",0.233
same,growth inhibition by drug plus 177Lu-lilotomab satetraxetan,"RIVA [1]; 100 nM, time (day): 4",0.353
same,growth inhibition by drug plus 177Lu-lilotomab satetraxetan,"RIVA [1]; 100 nM, time (day): 5",0.38
same,growth inhibition by drug plus 177Lu-lilotomab satetraxetan,"RIVA [1]; 100 nM, time (day): 6",0.364
CC(O)(CS(=O)(=O)c1ccc(F)cc1)C(=O)Nc1ccc(C#N)c(C(F)(F)F)c1 (stereo not drawn) [Bicalutamide (Casodex)],growth inhibition by drug plus 177Lu-lilotomab satetraxetan,"U-2932; 10 nM, time (day): 3",0.0109
same,growth inhibition by drug plus 177Lu-lilotomab satetraxetan,"U-2932; 10 nM, time (day): 4",0.0278
same,growth inhibition by drug plus 177Lu-lilotomab satetraxetan,"U-2932; 10 nM, time (day): 5",0.0445
same,growth inhibition by drug plus 177Lu-lilotomab satetraxetan,"U-2932; 10 nM, time (day): 6",0.0662
same,growth inhibition by drug plus 177Lu-lilotomab satetraxetan,"U-2932; 1000 nM, time (day): 3",-0.0729
same,growth inhibition by drug plus 177Lu-lilotomab satetraxetan,"U-2932; 1000 nM, time (day): 4",0.0514
same,growth inhibition by drug plus 177Lu-lilotomab satetraxetan,"U-2932; 1000 nM, time (day): 5",0.0207
same,growth inhibition by drug plus 177Lu-lilotomab satetraxetan,"U-2932; 1000 nM, time (day): 6",-0.0101
CC1=C2C[C@H]3[C@@H](CC=C4C[C@@H](O)CC[C@@]43C)[C@@H]2CC[C@]12O[C@@H]1C[C@H](C)CN[C@H]1[C@H]2C [Cyclopamine],growth inhibition by drug plus 177Lu-lilotomab satetraxetan,"U-2932; 10 nM, time (day): 3",0.0717
same,growth inhibition by drug plus 177Lu-lilotomab satetraxetan,"U-2932; 10 nM, time (day): 4",0.0954
same,growth inhibition by drug plus 177Lu-lilotomab satetraxetan,"U-2932; 10 nM, time (day): 5",0.107
same,growth inhibition by drug plus 177Lu-lilotomab satetraxetan,"U-2932; 10 nM, time (day): 6",0.127
same,growth inhibition by drug plus 177Lu-lilotomab satetraxetan,"U-2932; 1000 nM, time (day): 3",-0.0532
same,growth inhibition by drug plus 177Lu-lilotomab satetraxetan,"U-2932; 1000 nM, time (day): 4",0.0394
same,growth inhibition by drug plus 177Lu-lilotomab satetraxetan,"U-2932; 1000 nM, time (day): 5",0.0391
same,growth inhibition by drug plus 177Lu-lilotomab satetraxetan,"U-2932; 1000 nM, time (day): 6",0.0669
CN(C)CCN(C)CCc1ccc(Cl)c(Cl)c1,growth inhibition by drug plus 177Lu-lilotomab satetraxetan,"U-2932; 10 nM, time (day): 3",-0.0419
same,growth inhibition by drug plus 177Lu-lilotomab satetraxetan,"U-2932; 10 nM, time (day): 4",-0.0108
same,growth inhibition by drug plus 177Lu-lilotomab satetraxetan,"U-2932; 10 nM, time (day): 5",-0.00129
same,growth inhibition by drug plus 177Lu-lilotomab satetraxetan,"U-2932; 10 nM, time (day): 6",0.0756
same,growth inhibition by drug plus 177Lu-lilotomab satetraxetan,"U-2932; 1000 nM, time (day): 3",-0.131
same,growth inhibition by drug plus 177Lu-lilotomab satetraxetan,"U-2932; 1000 nM, time (day): 4",-0.0418
same,growth inhibition by drug plus 177Lu-lilotomab satetraxetan,"U-2932; 1000 nM, time (day): 5",-0.0272
same,growth inhibition by drug plus 177Lu-lilotomab satetraxetan,"U-2932; 1000 nM, time (day): 6",-0.0418
CC(C)[C@]12O[C@H]1[C@@H]1O[C@]13[C@]1(O[C@H]1C[C@H]1C4=C(CC[C@@]13C)C(=O)OC4)[C@@H]2O [Triptolide],growth inhibition by drug plus 177Lu-lilotomab satetraxetan,"U-2932; 10 nM, time (day): 3",0.468
same,growth inhibition by drug plus 177Lu-lilotomab satetraxetan,"U-2932; 10 nM, time (day): 4",0.657
same,growth inhibition by drug plus 177Lu-lilotomab satetraxetan,"U-2932; 10 nM, time (day): 5",0.744
same,growth inhibition by drug plus 177Lu-lilotomab satetraxetan,"U-2932; 10 nM, time (day): 6",0.774
same,growth inhibition by drug plus 177Lu-lilotomab satetraxetan,"U-2932; 1000 nM, time (day): 3",0.965
same,growth inhibition by drug plus 177Lu-lilotomab satetraxetan,"U-2932; 1000 nM, time (day): 4",0.976
same,growth inhibition by drug plus 177Lu-lilotomab satetraxetan,"U-2932; 1000 nM, time (day): 5",0.981
same,growth inhibition by drug plus 177Lu-lilotomab satetraxetan,"U-2932; 1000 nM, time (day): 6",0.986
CC[C@@H](C(=O)[C@@H](C)[C@@H](O)[C@H](C)[C@@H]1O[C@@H]([C@@H](CC)C(=O)O)CC[C@@H]1C)[C@H]1O[C@]2(C=C[C@@H](O)[C@]3(CC[C@@](C)([C@H]4CC[C@](O)(CC)[C@H](C)O4)O3)O2)[C@H](C)C[C@@H]1C [Salinomycin (Procoxacin)],growth inhibition by drug plus 177Lu-lilotomab satetraxetan,"U-2932; 10 nM, time (day): 3",0.0566
same,growth inhibition by drug plus 177Lu-lilotomab satetraxetan,"U-2932; 10 nM, time (day): 4",0.111
same,growth inhibition by drug plus 177Lu-lilotomab satetraxetan,"U-2932; 10 nM, time (day): 5",0.126
same,growth inhibition by drug plus 177Lu-lilotomab satetraxetan,"U-2932; 10 nM, time (day): 6",0.245
same,growth inhibition by drug plus 177Lu-lilotomab satetraxetan,"U-2932; 1000 nM, time (day): 3",0.381
same,growth inhibition by drug plus 177Lu-lilotomab satetraxetan,"U-2932; 1000 nM, time (day): 4",0.516
same,growth inhibition by drug plus 177Lu-lilotomab satetraxetan,"U-2932; 1000 nM, time (day): 5",0.607
same,growth inhibition by drug plus 177Lu-lilotomab satetraxetan,"U-2932; 1000 nM, time (day): 6",0.75
CCC1(c2ccc(N)cc2)CCC(=O)NC1=O (stereo not drawn) [Aminoglutethimide (Cytadren)],growth inhibition by drug plus 177Lu-lilotomab satetraxetan,"U-2932; 10 nM, time (day): 3",-0.0302
same,growth inhibition by drug plus 177Lu-lilotomab satetraxetan,"U-2932; 10 nM, time (day): 4",0.0116
same,growth inhibition by drug plus 177Lu-lilotomab satetraxetan,"U-2932; 10 nM, time (day): 5",0.0252
same,growth inhibition by drug plus 177Lu-lilotomab satetraxetan,"U-2932; 10 nM, time (day): 6",0.0218
same,growth inhibition by drug plus 177Lu-lilotomab satetraxetan,"U-2932; 1000 nM, time (day): 3",-0.00688
same,growth inhibition by drug plus 177Lu-lilotomab satetraxetan,"U-2932; 1000 nM, time (day): 4",0.0339
same,growth inhibition by drug plus 177Lu-lilotomab satetraxetan,"U-2932; 1000 nM, time (day): 5",0.0642
same,growth inhibition by drug plus 177Lu-lilotomab satetraxetan,"U-2932; 1000 nM, time (day): 6",0.126
N.N.[Cl][Pt][Cl] [Cisplatin],growth inhibition by drug plus 177Lu-lilotomab satetraxetan,"U-2932; 10 nM, time (day): 3",0.000302
same,growth inhibition by drug plus 177Lu-lilotomab satetraxetan,"U-2932; 10 nM, time (day): 4",0.0521
same,growth inhibition by drug plus 177Lu-lilotomab satetraxetan,"U-2932; 10 nM, time (day): 5",0.0625
same,growth inhibition by drug plus 177Lu-lilotomab satetraxetan,"U-2932; 10 nM, time (day): 6",0.172
same,growth inhibition by drug plus 177Lu-lilotomab satetraxetan,"U-2932; 1000 nM, time (day): 3",-0.00976
same,growth inhibition by drug plus 177Lu-lilotomab satetraxetan,"U-2932; 1000 nM, time (day): 4",0.0376
same,growth inhibition by drug plus 177Lu-lilotomab satetraxetan,"U-2932; 1000 nM, time (day): 5",0.065
same,growth inhibition by drug plus 177Lu-lilotomab satetraxetan,"U-2932; 1000 nM, time (day): 6",0.206
O=P1(N(CCCl)CCCl)NCCCO1 (stereo not drawn) [Cyclophosphamide monohydrate],growth inhibition by drug alone,"RIVA [2]; 10 nM, time (day): 3",-0.165
same,growth inhibition by drug alone,"RIVA [2]; 10 nM, time (day): 4",-0.182
same,growth inhibition by drug alone,"RIVA [2]; 10 nM, time (day): 5",-0.227
same,growth inhibition by drug alone,"RIVA [2]; 10 nM, time (day): 6",-0.326
same,growth inhibition by drug alone,"RIVA [2]; 100 nM, time (day): 3",0.0466
same,growth inhibition by drug alone,"RIVA [2]; 100 nM, time (day): 4",-0.0413
same,growth inhibition by drug alone,"RIVA [2]; 100 nM, time (day): 5",-0.0801
same,growth inhibition by drug alone,"RIVA [2]; 100 nM, time (day): 6",-0.114
same,growth inhibition by drug plus 177Lu-lilotomab satetraxetan,"U-2932; 10 nM, time (day): 3",-0.0289
same,growth inhibition by drug plus 177Lu-lilotomab satetraxetan,"U-2932; 10 nM, time (day): 4",-0.00591
same,growth inhibition by drug plus 177Lu-lilotomab satetraxetan,"U-2932; 10 nM, time (day): 5",0.0126
same,growth inhibition by drug plus 177Lu-lilotomab satetraxetan,"U-2932; 10 nM, time (day): 6",0.184
same,growth inhibition by drug plus 177Lu-lilotomab satetraxetan,"U-2932; 1000 nM, time (day): 3",-0.0442
same,growth inhibition by drug plus 177Lu-lilotomab satetraxetan,"U-2932; 1000 nM, time (day): 4",0.00578
same,growth inhibition by drug plus 177Lu-lilotomab satetraxetan,"U-2932; 1000 nM, time (day): 5",0.00582
same,growth inhibition by drug plus 177Lu-lilotomab satetraxetan,"U-2932; 1000 nM, time (day): 6",0.0795
